# Reference: PubChem BioAssay AID1645860 (Buhrlage Lab, Dana-Farber Cancer Institute and Novartis …, 2021)
# Out of some 47,000 compounds screened, about 2,500 (5.3%) were called active. Cut-off read from the data, not from the text of the source: active = inhibition above about 30%; inactive = the rest. The entries come from a sample that favours actives as a whole.
# Target: Ubiquitin carboxyl-terminal hydrolase 30 (Homo sapiens) (UniProt Q70CQ3)
# Test: inhibitors of human USP30 deubiquitinase (AID 1645860)
# Conditions: purified USP30, Ub-rhodamine cleavage fluorescence; at 25 µM; active compounds read high
# Chain of Ubiquitin carboxyl-terminal hydrolase 30 (Homo sapiens) (Q70CQ3 whole entry, looked up): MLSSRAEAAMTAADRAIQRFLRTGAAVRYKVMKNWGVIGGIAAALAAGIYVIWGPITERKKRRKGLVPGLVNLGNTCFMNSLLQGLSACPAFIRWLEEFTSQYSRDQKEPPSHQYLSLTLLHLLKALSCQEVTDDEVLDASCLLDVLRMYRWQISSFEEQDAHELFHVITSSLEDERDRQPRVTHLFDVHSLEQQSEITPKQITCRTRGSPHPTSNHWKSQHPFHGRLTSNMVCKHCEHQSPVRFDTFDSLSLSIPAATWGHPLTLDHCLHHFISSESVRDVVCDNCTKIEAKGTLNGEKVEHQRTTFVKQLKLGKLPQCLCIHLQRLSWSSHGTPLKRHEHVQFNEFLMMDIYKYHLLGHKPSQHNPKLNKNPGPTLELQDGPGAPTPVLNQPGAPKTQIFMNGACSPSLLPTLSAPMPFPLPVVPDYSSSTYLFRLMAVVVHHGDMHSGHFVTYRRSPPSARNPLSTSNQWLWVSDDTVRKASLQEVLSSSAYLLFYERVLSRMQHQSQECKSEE
row,SMILES,inhibition
1,Cn1c(SCc2ccc(Cl)cc2)nnc1-c1ccc2c(c1)OCCO2,30.4% (active)
2,Cc1sc2nc(C3CC3)n(C3CCN(C(=O)C(C)C)CC3)c(=O)c2c1C,18.3% (inactive)
3,CC(=O)Nc1ccc(S(=O)(=O)N2CCC(CN3CCCC(C)C3)CC2)cc1 (stereo not given),-7.71% (inactive)
4,CCC(=O)c1ccc(OCC(=O)Nc2ccc3nc(C)sc3c2)cc1,-168% (inactive)
5,O=C(O)C[C@@H]1CCN(C(=O)C2CCCCC2)C[C@@H]1CC1=NCCc2ccccc21,-65% (inactive)
6,Cc1nn(-c2ccccc2)c2c1c(C)c(CCC(=O)N1CCN(c3ccc(F)cc3)CC1)c(=O)n2C,-7.59% (inactive)
7,CCCN1CCN(Cc2nc(-c3ccc(N4CCCCCC4)nc3)no2)CC1,-26.8% (inactive)
8,O=C(c1ccccc1Cl)N1CCc2c([nH]c3ccccc23)C1c1ccc2c(c1)OCO2 (stereo not given),-14.6% (inactive)
9,Cc1nnc(OCC(=O)Nc2ccc(OC(F)(F)F)cc2)c2ccccc12,64.8% (active)
10,O=C(NCC1CC1)c1nc(-c2ccc3[nH]ccc3c2)no1,0.789% (inactive)
11,COCC(=O)N1CCCCCC1C1CCN(c2nn3cc(C)nc3s2)CC1 (stereo not given),16.4% (inactive)
12,CCn1c2ccccc2n2c(S(=O)(=O)Cc3ccccc3)nnc12,5.02% (inactive)
13,COc1ccc(-c2nc(N(Cc3ccccc3)C(=O)CN3CCOCC3)sc2C)cc1,-14.4% (inactive)
14,COc1cccc(NS(=O)(=O)c2ccc(-c3coc(C)n3)cc2)c1,-18.4% (inactive)
15,O=C(Cn1c(=O)n(Cc2ccc3c(c2)OCO3)c(=O)c2cccnc21)Nc1ccc(F)cc1,21.5% (inactive)
16,O=C(O)/C(=C\c1ccc(Br)cc1)NC(=O)c1ccco1,-0.242% (inactive)
17,O=C(Cn1cc(SCc2cccc(F)c2)c2ccccc21)N1CCCCCC1,35.3% (active)
18,CNC(=O)c1sc2nccnc2c1C1CCN(C(=O)c2cccc(F)c2)CC1,13.3% (inactive)
19,O=C([C@H]1CCCO1)N1C[C@H](OCc2cccnc2)[C@H]2COC[C@H]21,2.01% (inactive)
20,CCc1ccccc1N1C(=O)CN(S(C)(=O)=O)CC1(C)C(=O)NC1CCCCC1 (stereo not given),19.9% (inactive)
21,COc1cccc(NC(=O)C(C#N)C(=O)C2CC2c2cccc(C)c2)c1 (stereo not given),31.3% (active)
22,CN1CCOc2cc(S(=O)(=O)N(C)Cc3ccccc3)ccc21,29.5% (inactive)
23,Cc1cc2oc(=O)cc(CN3CCN(Cc4ccccc4)CC3)c2cc1C,3.27% (inactive)
24,Cc1ccc(-c2nc(C(=O)N3CCN(c4ccccn4)CC3)cs2)n1C,-26.2% (inactive)
25,Cc1nc(-c2ccc(C)c(S(=O)(=O)NCc3ccccc3Cl)c2)cs1,34.4% (active)
